# Laboratory results from PubChem BioAssay.
# Active and inactive are the calls of the source.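 Rule for the calls, unless noted: active = compounds killing one labelled cell type while sparing the other, by normalised counts and ratio limits, not self-fluorescent; inactive = the rest.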
# What was measured:
# [1] = EMT-state selective cytotoxicity in co-culture – imaging, PC-3E GFP, TEM4-18 mCherry, primary screen (AID 1345086); conditions: PC-3E GFP / TEM4-18 mCherry co-culture, imaging cell counts, at 1 µM; for red/green cell ratio (normalised): actives lie on both sides;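 for all read-outs here: cells exposed to compound for 72 h before imaging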;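 for red/green cell ratio (normalised): normalised mesenchymal count divided by normalised epithelial count so high means epithelial killing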
# [2] = system: Neuropilin-2 / VEGF-C interaction (human); test: small molecules blocking Neuropilin-2/VEGF-C interaction – biochemical, microplate binding format, z-score (AID 743281; call rule not given here); conditions: microplate NRP2/VEGF-C binding assay; stronger effect = lower value
# [3] = modulation of C. elegans fzo-1 (AID 1259413; call rule not given here;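 note: fzo-1 mutant C. elegans worms in liquid wells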); conditions: C. elegans fzo-1 modulator screen, mean read-out; stronger effect = higher value
# [4] = P. berghei load reduction in hepatocytes – cell-based, HepG2, luciferase luminescence, HepG2 viability, primary screen (AID 624349; in the data active = parasite load remaining mostly below about 12%, no sharp cut-off; inactive = mostly above about 10%;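 note: 100% = mean of DMSO negative control wells on the same plate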); conditions: P. berghei liver stage in HepG2, luciferase luminescence, concentration not given here; parasite load remaining: stronger effect = lower value; viability: measured here: HepG2 viability without parasites
# [5] = signal quenchers or enhancers, Cy5 substrate/SSB – biochemical, NIH Clinical Collection, E. coli SSB, artefact control for HCV NS3 helicase inhibitor project (AID 743268; call rule not given here); conditions: Cy5-oligo bound E. coli SSB, fluorescence interference
# [6] = system: Hepatitis C virus NS3 helicase; test: blockers of NS3h binding to DNA – biochemical, fluorescence polarization, NIH Clinical Collection, primary screen (AID 743270; call rule not given here); conditions: NS3 helicase binding to Cy5-dT15 DNA, stronger effect = higher value, concentration not given here
# [7] = biological target: Single-stranded DNA-binding protein (Escherichia coli (strain K12)) (UniProt P0AGE0); test: SSB-ssDNA binding inhibitors – biochemical, fluorescence polarization, NIH Clinical Collection, counter-screen for HCV NS3 helicase inhibitor project (AID 743271; in the data active = inhibition above about 28%); conditions: E. coli SSB-DNA binding, stronger effect = higher value, concentration not given here
# [8] = compounds distorting NS3 helicase fluorescence signal – biochemical, NIH Clinical Collection, artefact control for HCV NS3 helicase inhibitor project (AID 743272; call rule not given here;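 note: HCV NS3 helicase with a Cy5 labelled single stranded DNA probe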); conditions: fluorescence interference counterscreen, HCV NS3 helicase assay; stronger effect = lower value
# [9] = measured here: epithelial PC-3E GFP cell survival
# [10] = measured here: mesenchymal TEM4-18 mCherry cell survival
# [11] = counts scaled to control wells, 1 = unselective
smiles,measurement,setting,value
C[C@]12CC[C@H](O)C[C@H]1CCC1C2CC[C@]2(C)[C@@H](C3=CC(=O)OC3)[C@@H](O)C[C@]12O (stereo partly drawn),red/green cell ratio (normalised),[1],0.39 (active)
same,normalised cell number,[1]; [9],0.91
same,normalised cell number,[1]; [10],0.35
C[C@]12[C@H](O)CC3C(CC[C@@H]4C[C@@H](O)CC[C@]34C)[C@@]1(O)CC[C@@H]2C1=CC(=O)OC1 (stereo partly drawn),red/green cell ratio (normalised),[1],0.53 (inactive)
same,normalised cell number,[1]; [9],0.38
same,normalised cell number,[1]; [10],0.2
Cc1cc(O)cc2oc(=O)c3c(O)cc(O)cc3c12,red/green cell ratio (normalised),[1]; [11],0.89 (inactive)
same,normalised cell number,[1]; [9],0.99
same,normalised cell number,[1]; [10],0.88
C[C@@H]1[C@H](O)[C@@H](C)/C=C/C=C/CC/C=C/C=C/C=C/C=C/[C@H](OC2O[C@H](C)[C@@H](O)[C@H](N)[C@@H]2O)C[C@@H]2O[C@](O)(C[C@@H](O)[C@H](O)CC[C@@H](O)C[C@@H](O)C[C@@H](O)CC(=O)O[C@H]1C)C[C@H](O)[C@H]2C(=O)O (stereo partly drawn),red/green cell ratio (normalised),[1]; [11],0.86 (inactive)
same,normalised cell number,[1]; [9],1.27
same,normalised cell number,[1]; [10],1.09
CC12CC[C@H](O)CC1=CC[C@@H]1[C@@H]2CCC2(C)[C@H]1CC[C@]2(C)O (stereo partly drawn),outcome,[2],inactive
same,mean signal,[3],278 (inactive)
CC1NCCc2cc(O)c(O)cc21 (stereo not drawn),red/green cell ratio (normalised),[1]; [11],0.96 (inactive)
same,normalised cell number,[1]; [9],1.11
same,normalised cell number,[1]; [10],1.06
CC[C@H](c1cccc(O)c1)[C@@H](C)CN(C)C,red/green cell ratio (normalised),[1],0.92 (inactive)
same,normalised cell number,[1]; [9],1.05
same,normalised cell number,[1]; [10],0.96
C=C(C)CN1CC[C@]23c4c5ccc(O)c4O[C@H]2c2[nH]c4ccccc4c2CC3(O)C1C5 (stereo partly drawn),outcome,[2],inactive
same,mean signal,[3],243 (inactive)
C[N+]12CC[C@@]34c5ccccc5N5C(=O)CC6OCC=C(C1)[C@@H](CC32)[C@@H]6C54 (stereo partly drawn),red/green cell ratio (normalised),[1]; [11],1.07 (inactive)
same,normalised cell number,[1]; [9],0.95
same,normalised cell number,[1]; [10],1.01
C[C@@H]1CC[C@H]2[C@@H](C)C(=O)O[C@@H]3O[C@]4(C)CC[C@@H]1[C@]32OO4,red/green cell ratio (normalised),[1]; [11],1.06 (inactive)
same,normalised cell number,[1]; [9],0.97
same,normalised cell number,[1]; [10],1.03
CN1C2CC(=O)CC1[C@H](O)C2 (stereo partly drawn),red/green cell ratio (normalised),[1]; [11],0.81 (inactive)
same,normalised cell number,[1]; [9],1.25
same,normalised cell number,[1]; [10],1.01
Fc1ccc(N2CCNCC2)c(F)c1,red/green cell ratio (normalised),[1],1.03 (inactive)
same,normalised cell number,[1]; [9],1.01
same,normalised cell number,[1]; [10],1.04
O=C1NCC[C@@H]1O,red/green cell ratio (normalised),[1]; [11],0.9 (inactive)
same,normalised cell number,[1]; [9],1.14
same,normalised cell number,[1]; [10],1.03
CC12Cc3cn[nH]c3C[C@@H]1CC[C@@H]1[C@@H]2CCC2(C)[C@H]1CC[C@]2(C)O (stereo partly drawn),outcome,[2],inactive
same,mean signal,[3],229 (inactive)
C[N+]12CC(C[C@H]1c1cccnc1)C2,red/green cell ratio (normalised),[1]; [11],1.02 (inactive)
same,normalised cell number,[1]; [9],1.14
same,normalised cell number,[1]; [10],1.16
C[C@@H]1CC[C@@]2(NC1)OC1CC3C4CC=C5C[C@@H](O)CC[C@]5(C)C4CC[C@]3(C)C1[C@@H]2C (stereo partly drawn),red/green cell ratio (normalised),[1]; [11],1.02 (inactive)
same,normalised cell number,[1]; [9],1.11
same,normalised cell number,[1]; [10],1.13
CC[C@H](C)/C=C(C)/C=C/C1=CC2=C(Cl)C(=O)[C@](C)(OC(C)=O)C(=O)C2=CO1,red/green cell ratio (normalised),[1]; [11],1 (inactive)
same,normalised cell number,[1]; [9],0.96
same,normalised cell number,[1]; [10],0.96
O=C1NCC[C@H]1O,red/green cell ratio (normalised),[1]; [11],0.95 (inactive)
same,normalised cell number,[1]; [9],1.13
same,normalised cell number,[1]; [10],1.08
COc1cc(=O)oc(/C=C/C=C/C=C/C(C)=C/[C@@]2(C)O[C@@H](C)[C@@](C)(O)[C@@H]2O)c1C,red/green cell ratio (normalised),[1]; [11],0.98 (inactive)
same,normalised cell number,[1]; [9],0.87
same,normalised cell number,[1]; [10],0.85
CC[C@]1(O)CC[C@H]2[C@@H]3CCC4=CCCC[C@@H]4[C@H]3CCC21C (stereo partly drawn),outcome,[2],inactive
same,mean signal,[3],230 (inactive)
CC12C/C(=C/O)C(=O)C[C@@H]1CC[C@@H]1[C@@H]2CCC2(C)[C@H]1CC[C@]2(C)O (stereo partly drawn),outcome,[2],inactive
same,mean signal,[3],230 (inactive)
COc1cc(O)c(C(=O)O)c(-c2cc(O)c(O)cc2C)c1,red/green cell ratio (normalised),[1]; [11],1.12 (inactive)
same,normalised cell number,[1]; [9],0.82
same,normalised cell number,[1]; [10],0.92
Nc1ccc(-c2ccccc2)cc1,red/green cell ratio (normalised),[1]; [11],1.07 (inactive)
same,normalised cell number,[1]; [9],0.96
same,normalised cell number,[1]; [10],1.03
CC1(C)CC(=O)C(Cl)C(=O)C1,red/green cell ratio (normalised),[1]; [11],0.82 (inactive)
same,normalised cell number,[1]; [9],1.28
same,normalised cell number,[1]; [10],1.05
Oc1ccc2c3c1OC1C(O)CC[C@@]4(O)[C@@H](C2)N(CC2CCC2)CC[C@]314 (stereo partly drawn),parasite load remaining,[4],133% (inactive)
same,viability,[4],141%
same,fluorescence ratio,[5],0.97 (inactive)
same,inhibition,[6],-1.98% (inactive)
same,inhibition,[7],9.14% (inactive)
same,fluorescence ratio,[8],0.88 (inactive)
same,z-score,[2],-0.335 (inactive)
same,mean signal,[3],241 (inactive)
CCC(C)[C@H]1O[C@]2(C=C[C@@H]1C)C[C@@H]1C[C@@H](C/C=C(\C)[C@@H](OC3C[C@H](OC)C(O[C@H]4C[C@H](OC)[C@@H](O)[C@H](C)O4)[C@H](C)O3)[C@@H](C)/C=C/C=C3\COC4[C@H](O)C(C)=C[C@@H](C(=O)O1)[C@]34O)O2 (stereo partly drawn),red/green cell ratio (normalised),[1]; [11],0.68 (inactive)
same,normalised cell number,[1]; [9],0.88
same,normalised cell number,[1]; [10],0.6
